According to PubChem BioAssay AID504329 (Southern Research Specialized Biocontainment Screening …, 2011):
Out of some 340,000 compounds screened, about 1,000 (0.29%) were called active. Cut-off read from the data, not from the text of the source: inconclusive = inhibition above about 27% without an active follow-up result; inactive = below that. A selection follows. Potency and affinity values are given separately.

Assay: H1N1 influenza NS1A inhibitors, functional cell based assay (AID 504329)
Settings: percent inhibition, at 12.5 µM, hits give high values

| SMILES | inhibition |
| --- | --- |
| Cc1ccc(NC(=O)NNC(=O)CN2C(=O)COc3ccccc32)cc1 | -2.65% (inactive) |
| Cc1cccc(OC(=O)c2cccnc2)c1C | -8.58% (inactive) |
| CC(C)c1nnc(NC(=O)C2CCCN(C(=O)Nc3ccc(F)cc3)C2)s1 (stereo not drawn) | -2.41% (inactive) |
| CCOC(=O)C1CCN(C(=O)C2CCC(=O)N(Cc3cccc(C(F)(F)F)c3)C2)CC1 (stereo not drawn) | 11.5% (inactive) |
| Cc1cc2ccccc2n1CCNC(=O)C(C)C | 4.98% (inactive) |
| CC(=O)NCCn1c(C)cc2ccccc21 | -2.59% (inactive) |
| O=C(OCc1ccccc1F)c1cc([N+](=O)[O-])ccc1N1CCOCC1 | 12.7% (inactive) |
| CC(=O)NC(c1ccc(C)cc1)c1cc([N+](=O)[O-])c2cccnc2c1O (stereo not drawn) | 22% (inactive) |
| CCC(=O)NC(c1ccc(C)cc1)c1cc([N+](=O)[O-])c2cccnc2c1O (stereo not drawn) | 27.3% (inactive) |
| CCCC(=O)NC(c1cccs1)c1cc(Cl)c2cccnc2c1O (stereo not drawn) | -9.38% (inactive) |
| CC(C)C(=O)NC(c1cccs1)c1cc([N+](=O)[O-])c2cccnc2c1O (stereo not drawn) | 7.53% (inactive) |
| CCCC(=O)NC(c1ccco1)c1cc([N+](=O)[O-])c2cccnc2c1O (stereo not drawn) | 4.57% (inactive) |
| CC(C)C(=O)NC(c1ccccc1)c1cc([N+](=O)[O-])c2cccnc2c1O (stereo not drawn) | 3.43% (inactive) |
| Cc1ccc(NC(=O)c2cc(-c3ccccc3)n[nH]2)cc1 | -9.32% (inactive) |
| COc1ccc(NC(=O)CSc2nnc(C(C)C)n2N)cc1 | 2.67% (inactive) |
| O=C(Cn1c2c(c(=O)n3ncnc13)CCC2)N/N=C/c1ccc(Cl)cc1 | -0.52% (inactive) |
| CCn1ncc(Br)c1C(=O)Nc1nccs1 | 8% (inactive) |
| COC(=O)/C=C/c1ccc(OC(=O)c2ccncc2)cc1 | -0.93% (inactive) |
| CC(=O)C1=C(c2ccccc2)OC(N)=C(C#N)C1c1ccccc1C (stereo not drawn) | 7.47% (inactive) |
| Cn1c(CC(=O)Nc2ccccc2F)nnc1SCC(=O)NC1CCCC1 | 4.61% (inactive) |
| Cc1cccc(N=C2NC(=O)c3cc([N+](=O)[O-])ccc32)c1 | -0.91% (inactive) |
| O=[N+]([O-])c1ccc2c(c1)C(=Nc1ccccc1)c1ccccc1-2 | 19.1% (inactive) |
| COc1ccc(CCNCc2ccccc2F)cc1 | -20.5% (inactive) |
| COc1ccc(CCNCc2ccccc2)cc1 | -9.83% (inactive) |

| SMILES | inhibition |
| --- | --- |
| COc1ccc(CC(=O)NCCC2=CCCCC2)cc1 | 10.7% (inactive) |
| COc1ccc(C(=O)NCCC2=CCCCC2)cc1 | -1.2% (inactive) |
| CCN1C[C@@H]2[C@@H]3C(=O)N(Cc4ccccc4)C(=O)[C@@H]3[C@](CC)(C(=O)OC)N2C1=NC1CCCCC1 | -28.6% (inactive) |
| Cc1ccc(NC(=O)C2CCN(S(=O)(=O)c3ccc4c(c3)C(C)(C)C(=O)N4C)CC2)c(C)c1 | 8.27% (inactive) |
| CCCn1c(N)c(N(CCOC)C(=O)COC(=O)CSc2cc(C)c3ccccc3n2)c(=O)[nH]c1=O | -17.1% (inactive) |
| Cc1cc(/C=C2\SC(=S)N(C)C2=O)c(C)n1-c1cccc(O)c1 | -1.47% (inactive) |
| Cc1cc(/C=C2\SC(=S)N(C)C2=O)c(C)n1-c1ccccc1O | 6.77% (inactive) |
| CN1C(=O)/C(=C\c2ccccc2OCc2ccccc2)SC1=S | 10.4% (inactive) |
| COc1ccc(O)c(/C=C2/SC(=S)N(Cc3ccccc3)C2=O)c1 | 8.37% (inactive) |
| CC(=O)c1c(C)[nH]c(C(=O)NC2=NCCS2)c1C | 7.87% (inactive) |
| O=C(CN1C(=O)NC2(CCCCC2)C1=O)Nc1cc(C(F)(F)F)ccc1N1CCOCC1 | -9.76% (inactive) |
| COc1ccccc1Oc1c(C)oc2c(CN(C)C)c(O)ccc2c1=O | 12.9% (inactive) |
| COc1ccc(N/N=C(\C#N)C(=N)N2CCOCC2)cc1 | 0.407% (inactive) |
| CCOC(=O)CCCCC(=O)c1[nH]c(=O)[nH]c1CSCCO | 12.6% (inactive) |
| O=C(CCCC(=O)OCC(=O)NC1CCCC1)Nc1ccccn1 | -6.66% (inactive) |
| Cc1[nH]c(=O)[nH]c(=O)c1CSCC(=O)OCC(=O)Nc1ccccn1 | -14.1% (inactive) |
| CCCCSCc1[nH]c(=O)[nH]c1C(=O)CCCCC(=O)OCC | 1.07% (inactive) |
| O=C(CP(=O)(O)CC(=O)c1ccccc1)c1ccccc1 | 5.59% (inactive) |
| O=C1c2cccnc2C(=O)N1CNc1ccc(Cl)cc1 | 3.28% (inactive) |
| COc1cccc(C(=O)NCCS(=O)(=O)NCc2cccnc2)c1 | -2.08% (inactive) |
| CC(C)CCNC(=O)C(CC(C)C)N(Cc1ccc2c(c1)OCO2)C(=O)c1snc(C(N)=O)c1N (stereo not drawn) | 6.77% (inactive) |
| C=CCC1(C#N)C(SC)=NC2=C(C(=O)CC(C)(C)C2)C1c1ccc(Br)cc1 (stereo not drawn) | -5.14% (inactive) |
| O=C(CN1C(=O)COc2ccccc21)Nc1ccccc1F | 2.27% (inactive) |
| O=C(CN1C(=O)COc2ccccc21)Nc1ccc2c(c1)OCCO2 | 0.43% (inactive) |
